The test relates to Toxoplasma gondii RH 2F1 tachyzoites (intracellular in HFF). The experiment in a line: parasite survival relative to DMSO control; higher = less antiparasitic activity, active = 20 or less. The following applies: 1 µM; 72 h. The essentials:
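Survival is the β-galactosidase-derived signal from intracellular Toxoplasma gondii RH-2F1 tachyzoites, expressed as a percentage of infected wells treated with DMSO. HFF cells (5 × 10^3 cells/well, 96-well plates) were infected with 5 × 10^3 parasites in D2 medium for 3 h and then treated with compound at 1 μM for 72 h at 37°C in 5% CO2. After lysis, CPRG was added and absorbance at 570 nm was read at 30 min, with 2 or more biological replicates.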
Regarding `Nc1nc2c(ncn2/C=C2/CC2(CO)CO)c(=O)[nH]1`, the parasite survival was 84.8% (inactive).

With `CC(C)(C)c1ccc(Oc2ccc(N)cc2)cc1`, the parasite survival is 81.4% (inactive).

For `CCc1cc(CCC(=O)Nc2ccccc2O)c(O)nc1C`, the parasite survival is 70.1% (inactive).

As for `COc1c(NC(=O)[C@H]2CC[C@@H](COc3ccc([N+](=O)[O-])cc3)CC2)c(F)cc2c(=O)c(C(=O)O)cn(C3CC3)c12`, the parasite survival is 47.7% (inactive).

As for `Cc1cccc(C)c1C(=O)Nc1nc(-c2ccccn2)cc2ccccc12`, the parasite survival is 4.42% (active).

In the case of `Nc1nc(O)c2ncn([C@@H]3O[C@H](CO)[C@@H](O)[C@H]3F)c2n1`, the parasite survival is 75.9% (inactive).

On to `O=C(Nc1ccccc1)N(Cc1cc(Br)ccc1O)c1ccc(F)cc1`, for which the parasite survival is 21.3% (inactive).

Regarding `CC(=O)NC[C@H]1CN(c2ccc(N3CCSCC3)c(F)c2)C(=O)O1`, the parasite survival was 44% (inactive).

Consider `C[C@@H](NC(=O)c1cccc(-c2cnc(-c3cc4ccccc4cn3)[nH]2)c1)c1ccc(F)cc1`, for which the parasite survival was 11.6% (active).

In the case of `CC1(C)CC(NC(=O)C(=O)Nc2ccc(Cl)cc2)CC(C)(C)N1`, the parasite survival is 69.9% (inactive).

With `CC(=O)O[C@H]1C[C@@]2(C)[C@@H](C[C@@H](O)[C@H]3[C@@]4(C)CC[C@@H](O)[C@@H](C)[C@@H]4CC[C@@]32C)/C1=C(\CCC=C(C)C)C(=O)O`, the parasite survival was 48.4% (inactive).

For `Nc1nc(-c2ccccc2)nc2c1ncn2[C@@H]1O[C@H](COS(=O)(=O)NC(=O)c2ccccc2O)[C@@H](O)[C@H]1O`, the parasite survival was 60.7% (inactive).

For the compound `O=C(Nc1cccc(C2=NCCN2)c1)c1ccc(-c2ccc(C(=O)Nc3cccc(C4=NCCN4)c3)cc2)cc1`, the parasite survival is 22.1% (inactive).

`CN(C)CCCOc1ccc(-c2ccc3ncc4c(c3c2)n(C2CCOCC2)c(=O)n4C)cn1`: the parasite survival was 50.5% (inactive).

Regarding `CCCCc1ccc(C(=O)O)nc1`, the parasite survival is 54.6% (inactive).

`CCOC(=O)Nc1cc(NC(C)CC(C)CN(CC)CC)c2nc(-c3ccccc3)c(-c3ccccc3)nc2n1` (stereo not given): the parasite survival is 7.01% (active).

As for `CC(C)=CCC/C(C)=C/CNCCNC1C2CC3CC(C2)CC1C3` (stereo not given), the parasite survival is 8.85% (active).

Consider `NC1C2CC3CC(C2)CC1C3` (stereo not given), for which the parasite survival is 68.3% (inactive).

With `C[N+]1(C)CCCC(OC(=O)C(O)(c2ccccc2)c2ccccc2)C1` (stereo not given), the parasite survival was 61.6% (inactive).

Take `O=S(=O)(Nc1ccc(-n2cccc2)cc1)c1ccc(Cl)c(Cl)c1`: the parasite survival is 58.1% (inactive).

`N=C(N)NCCCCC(=O)Nc1cc(C(F)(F)F)cc(NC(=O)c2cc(C(=O)Nc3cc(C(F)(F)F)cc(NC(=O)CCCCNC(=N)N)c3O[C@@H]3CCNC3)ncn2)c1O[C@@H]1CCNC1`: the parasite survival is 58.7% (inactive).

For the compound `NC(=O)c1[nH]c2ccc(S(N)(=O)=O)cc2c1-c1ccccc1`, the parasite survival was 72.1% (inactive).

`CC1CN(c2ncnc3c2c(-c2ccccc2)cn3-c2ccc(F)cc2)CC(C)O1` (stereo not given): the parasite survival is 34.4% (inactive).

As to `NC(=O)c1cnccn1`, the parasite survival is 52.5% (inactive).

Take `CCC(CC)[C@H](NC(C)=O)[C@@H]1[C@H](O)[C@@H](C(=O)O)C[C@H]1NC(=N)N`: the parasite survival is 69.6% (inactive).

For `C[C@H]1CC[C@@]2(O)C(C)(C)[C@@H]3CC[C@@]2(C)[C@H]1C3`, the parasite survival is 55.5% (inactive).

For `Cc1ncc([N+](=O)[O-])n1CC(O)CN1CCOCC1` (stereo not given), the parasite survival is 52.5% (inactive).

Turning to `CCCCN1C[C@H](O)[C@@H](O)[C@H](O)[C@H]1CO`, the parasite survival is 61.5% (inactive).

As to `CC(C)N(c1cc(-c2ccccc2)sc1C(=O)O)C(=O)[C@H]1CC[C@H](C)CC1`, the parasite survival is 65% (inactive).

Consider `O=C(O)[C@H]1C2CCC(CC2)[C@@H]1Nc1nc(-c2c[nH]c3ncc(F)cc23)ncc1F`, for which the parasite survival was 44.8% (inactive).

Take `O=C(Nc1ccc(-c2ccccc2)cc1)C1=C(O)C(Cc2ccccc2)OC1=O` (stereo not given): the parasite survival is 54.1% (inactive).

Take `CCCCCCC1c2ccc(O)cc2Oc2cc(O)ccc21`: the parasite survival was 25.2% (inactive).

As to `Clc1ccc(Cn2c(CN3CCCC3)nc3ccccc32)cc1`, the parasite survival is 42.2% (inactive).

Take `CC(C)(C)c1ccc(OCCn2nc(C(=O)O)c3ccccc3c2=O)cc1`: the parasite survival was 45.3% (inactive).

Consider `Fc1ccc(-c2nc(-c3c[nH]c4ccc(Br)cc34)[nH]c2-c2ccc(F)cc2)cc1`, for which the parasite survival was 36.6% (inactive).

For the compound `Cc1cc(-c2ccccc2)c(C(=O)C(=O)Nc2ccc(N3CCN(c4ncc(F)cn4)CC3)cc2)n1C`, the parasite survival was 9.71% (active).

Consider `COC(=O)Nc1nc2cc(Sc3ccccc3)ccc2[nH]1`, for which the parasite survival was 25.4% (inactive).

Turning to `CC(Cc1ccccc1)C(=O)Nc1ccc(Cl)cc1C(=O)O` (stereo not given), the parasite survival was 42% (inactive).

Take `C=C(C)[C@@H]1CC[C@]2(C(=O)O)CC[C@]3(C)[C@H](CC[C@@H]4[C@@]5(C)CC[C@H](O)C(C)(C)[C@@H]5CC[C@]43C)[C@@H]12`: the parasite survival is 46.6% (inactive).

Regarding `CC(C)(C)c1cc(C(=O)/C(C#N)=N/Nc2cccc(Cl)c2)no1`, the parasite survival was 37.6% (inactive).

For the origin of these results see the supplement of paper PMC10941209.
